Data from PubChem BioAssay (NCATS).
Unmarked numbers belong to inactive results. Records with an inconclusive call do not appear. Calls of active or inactive are those of the source. Unless noted, calls follow the shape of the dose curve; as a rule, active = well fitted curve in either direction with a large enough effect (not every such curve was filed as active); inconclusive = small, poorly fitted or top-dose-only effect, or another doubt; inactive = flat fitted curve, though single readings scatter.

How the values were obtained:
[1] = AP1 Signaling Pathway (AID 357); conditions: ME-180 AP-1-bla reporter, EGF-induced, beta-lactamase ratio, 5 h; at 17.2 µM (top of the series) unless noted;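 also: ME-180 reporter cells stimulated with EGF at its EC50 level; % is scaled to controls: 0 for no effect and ±100 for the full control effect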
How it was run: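 A ratiometric CCF4 readout (405 nm excitation; 460 and 530 nm emission) quantified AP-1-driven beta-lactamase in ME-180 cells after 5 h with compound and EC50 EGF; AC50 values were derived for activators and inhibitors.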

[2] = NFAT Signaling Pathway (AID 444); conditions: Jurkat NFAT-bla M1, carbachol, beta-lactamase ratio, 5 h; at 17.2 µM (top of the series) unless noted;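 also: carbachol stimulus at about its EC50 of 1 µM final; % is scaled to controls: 0 for no effect and ±100 for the full control effect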
How it was run: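 Jurkat cells carrying an NFAT-driven β-lactamase reporter and co-transfected muscarinic M1 receptor were treated with compound plus carbachol (1 uM final, an EC50 level) for 5 h at 37 °C. CCF4 loading followed for 1 h at RT; 460/530 nm ratio gave %activity.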

[3] = Stat Signaling Pathway (AID 446); conditions: ME-180 SIE beta-lactamase reporter, IL-6 stimulated, 5 h; at 17.2 µM (top of the series) unless noted;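 also: ME-180 cervical cancer cells given 40 pM IL-6 alongside compound; SIE-controlled beta-lactamase reporter measured as 460/530 nm FRET emission ratio; % is scaled to controls: 0 for no effect and ±100 for the full control effect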
How it was run: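 Normalization used AC90 stimulation (300 pM IL-6) and AC90 inhibition (125 nM pan-JAK inhibitor at 40 pM IL-6). The underlying signal is SIE-driven beta-lactamase in ME-180 cells after 5 h IL-6 exposure with compound.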

[4] = molecular target: Glucocorticoid receptor (Homo sapiens) (UniProt P04150); test: GR-GFP Redistribution (AID 450;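 active = compounds whose dose series gives a full or clear partial fitted curve of increased nuclear translocation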; also: potency is read from the fitted curve at half-maximal effect)
Sequence of Glucocorticoid receptor (Homo sapiens) (P04150 whole entry, looked up): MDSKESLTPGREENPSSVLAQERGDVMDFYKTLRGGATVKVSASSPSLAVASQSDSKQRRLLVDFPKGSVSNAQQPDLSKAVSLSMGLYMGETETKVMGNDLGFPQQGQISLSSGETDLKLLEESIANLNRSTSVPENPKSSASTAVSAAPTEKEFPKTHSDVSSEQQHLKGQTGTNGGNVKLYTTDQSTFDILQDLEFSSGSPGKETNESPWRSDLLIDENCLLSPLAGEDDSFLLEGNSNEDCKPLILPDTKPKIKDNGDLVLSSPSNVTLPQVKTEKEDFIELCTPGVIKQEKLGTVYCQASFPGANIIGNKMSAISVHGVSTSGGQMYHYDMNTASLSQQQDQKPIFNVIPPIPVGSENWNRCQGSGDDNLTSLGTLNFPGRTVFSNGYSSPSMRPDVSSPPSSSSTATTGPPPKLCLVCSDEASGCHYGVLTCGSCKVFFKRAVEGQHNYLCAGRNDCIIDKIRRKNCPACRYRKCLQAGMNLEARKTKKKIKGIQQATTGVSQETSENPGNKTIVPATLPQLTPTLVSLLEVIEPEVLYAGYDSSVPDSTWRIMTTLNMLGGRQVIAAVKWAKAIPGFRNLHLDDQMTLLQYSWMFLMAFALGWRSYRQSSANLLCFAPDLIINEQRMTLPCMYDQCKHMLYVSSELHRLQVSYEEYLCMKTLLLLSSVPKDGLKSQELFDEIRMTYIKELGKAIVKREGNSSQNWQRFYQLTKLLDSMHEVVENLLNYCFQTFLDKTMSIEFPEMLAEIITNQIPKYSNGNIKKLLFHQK

[5] = qHTS Assay for Identification of Small Molecule Agonists for Hypoxia Response Element Signaling Pathway (AID 914; active = well fitted activation curve with a large enough effect in the signal ratio, with a control signal flat, not every such curve was filed as active; the % refers to the signal ratio; also: potency is read from the fitted curve at half-maximal effect; as to activation: % of control where 0% means no effect); conditions: ME-180 (cervical carcinoma) HRE-bla reporter, beta-lactamase ratio, CoCl2, 17 h; activation: hits give high values
How it was run: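 HRE-bla ME-180 cells with beta-lactamase reporter under hypoxia response element, compounds with EC50 CoCl2 for 17 hours at 37 C. CCF4 substrate, 460nm/530nm emission ratio gave %Activity; AC50 from titration series.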

Row | SMILES | activity change, negative = inhibition [1] [%] | activity change, negative = inhibition [2] [%] | activity, negative = inhibition [3] [%] | Potency [4] [µM] | activation [5] [%] | Potency [5]
1 | CCCC(CCC(=O)Nc1ccc(C(=O)OCC)cc1)C(=O)O (stereo not given) | 4.36 | 0.831 | 3.58 | > 20.6 | 10 | –
2 | COCCNc1nc2c(c(=O)n(Cc3ccc(OC)cc3)c(=O)n2C)n1C | -10.1 | -7.8 | -12.3 | > 20.6 | -9.75 | –
3 | CC1(C)Cc2nc(NCCN3CCOCC3)c(C#N)cc2CO1 | 7.57 | 7.63 | 11 | > 20.6 | 3.3 | –
4 | CCCOC(=O)CSC1=C(C#N)C(c2ccc3c(c2)OCO3)CC(=O)N1 (stereo not given) | -0.809 | 11.1 | 1.94 | > 20.6 | -15.4 | –
5 | CC(C)(C)C1=Nn2c(nnc2-c2ccccn2)SC1 | 4.11 | 0.351 | 4.69 | > 20.6 | -1.04 | –
6 | COC(=O)/C(C#N)=C1/SC=C(C)N1c1ccccc1 | 1.21 | 3.89 | 4.42 | > 20.6 | -6.52 | –
7 | O=C(CNC1C(=O)Nc2ccccc21)Sc1ccccc1 (stereo not given) | -0.11 | -10.4 | 9.1 | > 20.6 | 4 | –
8 | Cc1nnc(SCCC#N)n(CCC#N)c1=O | 25.1 | -2.84 | -5.67 | > 20.6 | 15.5 | –
9 | CN1c2ccccc2-c2nc3ccccc3n2C1c1ccco1 (stereo not given) | 5.2 | -6.44 | -0.11 | > 20.6 | -8.71 | –
10 | N#CC12CCCCC1CC1CCCCC1(C#N)N2Cc1cccnc1 (stereo not given) | 11.8 | -6.79 | 4.8 | > 20.6 | 9.28 | –
11 | Oc1ccccc1CNn1cnnc1 | -0.712 | 15.6 | 4.83 | > 20.6 | 7.68 | –
12 | COc1ccc(C(=O)Cn2c(Br)nc3c2c(=O)n(C)c(=O)n3C)cc1OC | 7.09 | 25.7 | 0.59 | > 20.6 | 8.03 | –
13 | CCCCOc1ccc(CSC(CC(=O)O)C(=O)O)cc1 (stereo not given) | 11.3 | 11.2 | 1.48 | > 20.6 | 26.9 | –
14 | COc1ccc(C2C(C(C)=O)=C(O)C(=O)N2c2nccs2)cc1OC (stereo not given) | -6.01 | 21.8 | 3.64 | > 20.6 | -13.7 | –
15 | CCC(=O)N(Cc1cccs1)C1CCOC(C)(C)C1 (stereo not given) | -6.24 | -16.2 | -2.05 | > 20.6 | -1.46 | –
16 | COC(=O)C(NC(C)=O)(Nc1nc2c(s1)CCCC2)C(F)(F)F (stereo not given) | 1.18 | -2.64 | -8.22 | > 20.6 | -17 | –
17 | O=C(NC1CCS(=O)(=O)C1)c1c(NC(=O)C2COc3ccccc3O2)sc2c1CCCC2 (stereo not given) | -20.8 | -18.5 | -9.79 | > 20.6 | – | 5.01 µM (active)
18 | COc1cc(NC(=O)NC(C)(C(F)(F)F)C(F)(F)F)cc(OC)c1OC | -9.62 | 19.4 | -4.15 | > 20.6 | -29.2 | –
19 | Cc1ccc(OCc2nnc(NC(=O)c3ccco3)s2)c(C)c1 | -4.34 | 11.7 | -14.8 | > 20.6 | -11.9 | –
20 | CCCCOc1nc2ccccc2nc1C(C#N)C(=O)NC1CCCCC1 (stereo not given) | 8.43 | -13.6 | 25.7 | > 20.6 | – | 12.6 µM (active)
